Assay results from PubChem BioAssay AID1159571 (Broad Institute, 2015).
Potency and affinity values are given separately. Active and inactive are the calls of the source. The rule behind the calls is not given here.

Assay: P. falciparum ATP4 D1247Y mutant growth inhibitors, dose response, NITD609-resistant line, SYBR Green, dry powder (AID 1159571)
Conditions: series mostly up to 19.5 µM; activity change, negative = inhibition: at the top concentration

Compound	activity change, negative = inhibition
O=C(NC[C@@H]1CC[C@H]2[C@H](CN2Cc2cc(-c3ccccc3)on2)O1)c1ccc2c(c1)OCO2	18% (inactive)
COc1cccc(C#Cc2ccc([C@H]3[C@@H](CO)N(C(=O)c4ccccn4)[C@H]3C#N)cc2)c1	11.4% (inactive)
C[C@@H]1CN([C@H](C)CO)C(=O)c2cccc(NC(=O)c3ccc(-c4nccs4)cc3)c2O[C@H]1CN(C)Cc1ccc(C(F)(F)F)cc1	23.8% (inactive)
COc1ccc(S(=O)(=O)Nc2ccc3c(c2)CC(=O)N([C@@H](C)CO)C[C@H](C)[C@H](CN(C)S(=O)(=O)c2ccc(OC)cc2)O3)cc1	37.9% [at 21 µM] (inactive)
Cc1ccccc1-c1ccccc1[C@H]1[C@@H](C#N)N(C(=O)c2ccccc2)[C@@H]1CO	-10.3% (inactive)
